Out of some 39,000 compounds screened, about 3,300 (8.5%) were called active. The sample as a whole holds a higher share of actives than the screen did.

For this assay, the system named is HepG2. The experiment in a line: cytotoxicity call (relative viability < 0.9). The conditions noted are these: 10 µM.
For `C[C@H]1CN([C@@H](C)CO)C(=O)CCCn2cc(nn2)CO[C@@H]1CN(C)C(=O)Nc1ccc(C(F)(F)F)cc1`, the cytotoxicity call was “inactive”.
`COc1ccc(NC(=O)N(C)C[C@@H]2OCc3ccccc3-c3c(n(C)c4ccccc34)C(=O)N([C@H](C)CO)C[C@@H]2C)c(OC)c1`: the cytotoxicity call was “inactive”.
Turning to `C[C@@H]1CN([C@H](C)CO)S(=O)(=O)c2ccc(C#CCC3CCCC3)cc2O[C@@H]1CN(C)C(=O)c1cnccn1`, the cytotoxicity call is “inactive”.
The value for `C[C@@H]1CN([C@H](C)CO)C(=O)Cc2cc(NC(=O)Nc3cccc4ccccc34)ccc2O[C@@H]1CN(C)Cc1ccc(Oc2ccccc2)cc1` was “active”; that for `CC(C)NC(=O)NCC[C@@H]1CC[C@@H](NC(=O)CN(C)C)[C@@H](CO)O1` was “inactive”.
As for `O=C1CCC(=O)NCC/C=C/CCN1`, the cytotoxicity call is “inactive”.
Regarding `C[C@@H]1CN([C@@H](C)CO)C(=O)c2cc(NC(=O)Cn3cnnn3)ccc2O[C@H]1CN(C)C(=O)Nc1cccc2ccccc12`, the cytotoxicity call was “inactive”.
In the case of `C[C@@H]1CCCCO[C@H](CN(C)C(=O)Nc2cccc3ccccc23)[C@H](C)CN([C@@H](C)CO)C(=O)c2cc(NC(=O)c3ccccc3)ccc2O1`, the cytotoxicity call was “inactive”.
Turning to `Cc1noc(C)c1S(=O)(=O)N(C)C[C@@H]1Oc2ccc(NS(=O)(=O)c3ccc(Cl)cc3)cc2CC(=O)N([C@@H](C)CO)C[C@@H]1C`, the cytotoxicity call was “inactive”.
For the compound `C[C@H](CO)N1C[C@H](C)[C@H](CN(C)S(=O)(=O)c2ccc(C#N)cc2)Oc2ncc(C#Cc3ccc(F)cc3)cc2C1=O`, the cytotoxicity call was “inactive”.
As to `COc1ccc(S(=O)(=O)N(C)C[C@H]2OCCCC[C@@H](C)Oc3ccc(NC(=O)c4ccccc4)cc3C(=O)N([C@@H](C)CO)C[C@@H]2C)cc1`, the cytotoxicity call is “inactive”.
In the case of `C[C@@H]1CN([C@H](C)CO)C(=O)c2cc(NC(=O)CCC(F)(F)F)ccc2O[C@@H](C)CCCCO[C@@H]1CN(C)S(=O)(=O)c1ccc(Cl)cc1`, the cytotoxicity call is “inactive”.
For `C[C@H]1CN([C@@H](C)CO)C(=O)c2cc(NS(=O)(=O)c3ccc(Cl)cc3)ccc2O[C@@H]1CN(C)S(C)(=O)=O`, the cytotoxicity call was “inactive”.
`C[C@@H]1CN([C@H](C)CO)C(=O)c2cc(NC(=O)Nc3ccc(F)cc3)ccc2O[C@@H](C)CCCCO[C@@H]1CN(C)S(=O)(=O)c1ccccc1`: the cytotoxicity call was “inactive”.
As to `COc1ccc(CN(C)C[C@@H]2OCCCC[C@@H](C)Oc3ccc(NC(=O)c4ccncc4)cc3C(=O)N([C@@H](C)CO)C[C@H]2C)cc1`, the cytotoxicity call is “inactive”.
Consider `C[C@@H]1CN([C@@H](C)CO)C(=O)c2cc(NC(=O)CCCCCC(=O)Nc3ccccc3N)ccc2O[C@@H](C)CCCCO[C@@H]1CN(C)S(=O)(=O)c1ccc(Cl)cc1`, for which the cytotoxicity call was “inactive”.
Consider `C=CC(C1=CC(=O)C(OC)=CC1=O)c1ccc(OC)cc1` (stereo not given), for which the cytotoxicity call is “active”.
With `C[C@@H]1CCCCO[C@H](CN(C)Cc2ccc(C(F)(F)F)cc2)[C@@H](C)CN([C@@H](C)CO)C(=O)c2cc(NS(=O)(=O)c3cccs3)ccc2O1`, the cytotoxicity call was “inactive”.
Then `C[C@H](CO)N1C[C@H](C)[C@@H](CN(C)S(=O)(=O)c2ccc(F)cc2)Oc2ccc(NC(=O)C3CC3)cc2C1=O`, with “inactive”; and `C[C@@H]1CCCCO[C@@H](CN(C)CC2CCCCC2)[C@H](C)CN([C@H](C)CO)C(=O)c2cc(NC(=O)NC3CCCCC3)ccc2O1`, with “inactive”; and `S=C(SN1CCOCC1)N1CCOCC1`, with “inactive”.
Consider `C[C@@H]1CN([C@H](C)CO)C(=O)Cc2cc(NS(=O)(=O)c3cccs3)ccc2O[C@H]1CN(C)Cc1ccc(Cl)c(Cl)c1`, for which the cytotoxicity call is “inactive”.
The value for `C#CC1(O)CCC2C3CCC4=CCCCC4C3CCC21C` (stereo not given) was “active”; that for `C[C@H](CO)N1C[C@H](C)[C@H](CN(C)C(=O)Nc2ccc3c(c2)OCO3)Oc2c(NC(=O)C3CCOCC3)cccc2C1=O` was “inactive”.
`C[C@@H]1CN([C@H](C)CO)C(=O)Cc2cc(NS(=O)(=O)c3ccccc3)ccc2O[C@H]1CN(C)Cc1ccc(Oc2ccccc2)cc1`: the cytotoxicity call was “active”.
On to `O=C(C[C@H]1C[C@@H]2c3cc(NS(=O)(=O)c4ccc(F)cc4)ccc3O[C@@H]2[C@H](CO)O1)NCc1ccccc1`, for which the cytotoxicity call was “inactive”.
Turning to `C[C@H]1CN([C@@H](C)CO)C(=O)c2cc(NC(=O)Nc3cccc4ccccc34)ccc2O[C@@H]1CN(C)Cc1ccncc1`, the cytotoxicity call was “inactive”.
Take `C[C@@H]1CCCCO[C@H](CN(C)C(=O)Cc2ccccc2)[C@H](C)CN([C@H](C)CO)C(=O)c2cc(NC(=O)Nc3ccc(F)cc3)ccc2O1`: the cytotoxicity call was “inactive”.
Regarding `COCC(=O)N(C)C[C@@H]1Oc2cc(-c3ccc(C#N)cc3)ccc2S(=O)(=O)N([C@H](C)CO)C[C@H]1C`, the cytotoxicity call is “inactive”.
Then `CC(=O)N(C)C[C@@H]1Oc2cc(C#CCN(C)C)ccc2S(=O)(=O)N([C@H](C)CO)C[C@H]1C`, with “inactive”.
Then `CS(=O)(=O)N1C[C@H](NC(=O)c2cnccn2)[C@H]2OCCC[C@H]21`, with “inactive”; and `O=C(C[C@@H]1C[C@@H]2c3cc(NS(=O)(=O)c4ccc(F)cc4)ccc3O[C@@H]2[C@@H](CO)O1)NCc1ccc(Oc2ccccc2)cc1`, with “inactive”; and `O=C(C[C@H]1CC[C@H]2[C@@H](COC[C@H](O)CN2C(=O)C2CC2)O1)NCc1ccncc1`, with “inactive”.
Turning to `C[C@H](CO)N1C[C@H](C)[C@@H](CN(C)Cc2ccc(C(=O)Nc3ccccc3N)cc2)Oc2ccc(NC(=O)Nc3cccc4ccccc34)cc2C1=O`, the cytotoxicity call was “inactive”.
With `COc1ccc2c3c([nH]c2c1)[C@@H](CO)N(CC1CCCC1)C[C@]13CCN(CC1)C(=O)c1ccc(cc1)F`, the cytotoxicity call is “inactive”.
Consider `O=C(NCc1ccncc1)C(=O)NC[C@H]1OCCN1S(=O)(=O)c1ccc(F)cc1`, for which the cytotoxicity call is “inactive”.
Turning to `Cc1cc(C(=O)O)sc1[C@@H](N)C(=O)O`, the cytotoxicity call was “inactive”.
For the compound `COc1ccc(S(=O)(=O)N(C)C[C@H]2OCCCC[C@H](C)Oc3ccc(NC(=O)Nc4ccccc4)cc3C(=O)N([C@@H](C)CO)C[C@H]2C)cc1`, the cytotoxicity call is “inactive”.
The value for `Cc1cc(O)c2c(c1)C(=O)c1cccc(O)c1C2=O` was “inactive”.
In the case of `C[C@@H]1CCCCO[C@@H](CN(C)S(=O)(=O)c2ccc(Cl)cc2)[C@@H](C)CN([C@H](C)CO)C(=O)c2cc(NS(=O)(=O)c3ccccc3)ccc2O1`, the cytotoxicity call was “inactive”.
Regarding `O[C@H]1[C@H](O)[C@@H](O)[C@H](O)[C@@H](O)[C@H]1O`, the cytotoxicity call is “inactive”.
For the compound `CC(C)NC(=O)Nc1cccc2c1O[C@@H](CN(C)Cc1ccc3c(c1)OCO3)[C@@H](C)CN([C@@H](C)CO)C2=O`, the cytotoxicity call was “inactive”.
On to `C[C@@H]1CN([C@@H](C)CO)C(=O)c2cc(NC(=O)Cc3cn(C)c4ccccc34)ccc2O[C@@H]1CN(C)Cc1ccc(Cl)c(Cl)c1`, for which the cytotoxicity call was “active”.
The value for `C[C@@H]1CN([C@H](C)CO)C(=O)Cc2cc(NC(=O)CCC(F)(F)F)ccc2O[C@H]1CN(C)Cc1ccc(Cl)c(Cl)c1` was “inactive”; that for `C[C@@H]1CCCCO[C@@H](CN(C)CC2CC2)[C@@H](C)CN([C@H](C)CO)C(=O)c2cc(NC(=O)CCC(F)(F)F)ccc2O1` was “inactive”; that for `CCOC(=O)CSc1nnc2c3sc4nc(N5CCOCC5)c5c(c4c3ncn12)CC(C)(C)OC5` was “active”.
Then `C[C@H](CO)N1C[C@H](C)[C@@H](CN(C)Cc2ccc3c(c2)OCO3)Oc2ccc(NS(=O)(=O)c3ccccc3)cc2CC1=O`, with “inactive”; and `C[C@H]1CN([C@@H](C)CO)C(=O)Cc2cc(NC(=O)Cc3cn(C)c4ccccc34)ccc2O[C@@H]1CN(C)Cc1ccc(Oc2ccccc2)cc1`, with “inactive”; and `CNC(=O)Nc1ccc(-c2nc(N3C[C@H]4CC[C@@H](C3)O4)c3cnn(C4CCC5(CC4)OCCO5)c3n2)cc1`, with “inactive”.
`Cc1ccccc1S(=O)(=O)N1C[C@H](O)COC[C@H]2O[C@H](CC(=O)N3CCC(Cc4ccccc4)CC3)CC[C@@H]21`: the cytotoxicity call is “active”.
The value for `CN1N=C2CCN(C(=O)[C@@H](COCc3ccccc3)NC(=O)C(C)(C)N)C[C@@]2(Cc2ccccc2)C1=O` was “inactive”; that for `C[C@H](CO)N1C[C@H](C)[C@@H](CN(C)Cc2ccc(Cl)c(Cl)c2)Oc2ccc(NC(=O)Cc3cn(C)c4ccccc34)cc2CC1=O` was “inactive”; that for `C[C@H](CO)N1C[C@H](C)[C@@H](CN(C)Cc2ccc(Cl)c(Cl)c2)Oc2ccc(NS(=O)(=O)c3ccc(Cl)cc3)cc2C1=O` was “active”.
Turning to `C[C@@H]1CCCCO[C@@H](CN(C)C(=O)c2ccccc2)[C@H](C)CN([C@@H](C)CO)C(=O)c2cc(NS(=O)(=O)c3ccc(Cl)cc3)ccc2O1`, the cytotoxicity call was “inactive”.
In the case of `COc1cccc(-c2ccc3c(c2)O[C@@H](CN(C)C(=O)C2CC2)[C@H](C)CN([C@@H](C)CO)S3(=O)=O)c1`, the cytotoxicity call is “inactive”.
As for `COc1ccccc1CN1C(=O)c2ccccc2[C@@]2(Cc3ccccc3N(C(C)C)C2=O)[C@@H]1c1ccc(CO)cc1`, the cytotoxicity call is “inactive”.
Regarding `COc1ccc(C(=O)C=Cc2ccccc2)cc1`, the cytotoxicity call is “active”.
As to `C[C@@H]1CN([C@H](C)CO)C(=O)c2cccc(NC(=O)Nc3ccc(F)cc3)c2O[C@@H]1CN(C)CC1CCCCC1`, the cytotoxicity call is “inactive”.
Regarding `C[C@@H]1CCCCO[C@H](CN(C)CC2CCCCC2)[C@@H](C)CN([C@H](C)CO)C(=O)c2cc(NS(=O)(=O)c3ccc(F)cc3)ccc2O1`, the cytotoxicity call is “inactive”.
On to `Cc1ccc(S(=O)(=O)N2C[C@H](O)COC[C@@H]3O[C@H](CC(=O)N4CCc5ccccc5C4)CC[C@H]32)cc1`, for which the cytotoxicity call is “inactive”.
Consider `C[C@H]1CN([C@@H](C)CO)C(=O)Cc2cc(NC(=O)Nc3ccccc3)ccc2O[C@@H]1CN(C)Cc1ccc(Oc2ccccc2)cc1`, for which the cytotoxicity call is “active”.
In the case of `OCCN1CCN(CCCN2c3ccccc3Sc3ccc(Cl)cc32)CC1`, the cytotoxicity call was “active”.
As to `C[C@@H]1CN([C@@H](C)CO)C(=O)c2cc(NC(=O)Nc3ccc(C(F)(F)F)cc3)ccc2O[C@@H](C)CCCCO[C@@H]1CN(C)C(=O)C1CCCCC1`, the cytotoxicity call is “inactive”.
Take `C[C@@H]1CCCCO[C@@H](CN(C)C(=O)CCC(F)(F)F)[C@@H](C)CN([C@H](C)CO)C(=O)c2cc(NC(=O)Cc3ccccc3)ccc2O1`: the cytotoxicity call is “inactive”.
Turning to `C[C@@H]1CN([C@@H](C)CO)C(=O)c2cccc(NS(C)(=O)=O)c2O[C@H]1CN(C)S(=O)(=O)c1cn(C)cn1`, the cytotoxicity call is “inactive”.
For `C[C@H](CO)N1C[C@H](C)[C@H](CN(C)Cc2ccc(Oc3ccccc3)cc2)Oc2c(NS(=O)(=O)c3cccs3)cccc2C1=O`, the cytotoxicity call was “inactive”.
Regarding `CC(=O)O[C@@H]1[C@@H](O)C[C@@]2(C)[C@@H](CC[C@@H](C)[C@@]23Cc2c(O)cc4c(c2O3)CN([C@@H](CCC(=O)O)C(=O)O)C4=O)C1(C)C`, the cytotoxicity call is “inactive”.
Regarding `CCCNC(=O)N[C@@H]1C=C[C@H](CC(=O)N2CCN(C)CC2)O[C@@H]1CO`, the cytotoxicity call is “inactive”.
For `C[C@H]1CN([C@@H](C)CO)C(=O)c2cc(NC(=O)Cc3ccccc3)ccc2O[C@@H]1CN(C)S(=O)(=O)c1cn(C)cn1`, the cytotoxicity call is “inactive”.
The value for `C[C@H](CO)N1C[C@H](C)[C@@H](CN(C)Cc2ccc(Oc3ccccc3)cc2)Oc2ccc(NC(=O)NC3CCCCC3)cc2C1=O` was “active”.

(Values after the antibiotic and cytotoxicity screens of Wong et al. (2023).)
